In PubChem BioAssay (Tox21):
Records with an inconclusive call do not appear. The source made the active and inactive calls. Unless noted, calls come from the whole dose curve; as a rule, active = well fitted curve in the direction sought with a large enough effect in the repeat runs; inconclusive = weak or mixed curves; inactive = no such curve, though single readings can be large; an effect the other way counts as inactive or inconclusive.

How the values were obtained:
[1] = qHTS assay to identify small molecule antagonists of the estrogen related receptor (ERR) signaling pathway - cell viability counter screen (AID 1224818);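 note: series mostly up to about 46 µM; viability measured after 17.5 h of compound exposure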
Procedure, shortened: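 Cytotoxicity check run alongside the ERR antagonist screen: cells exposed to test compounds 17.5 h at 37 C, viability taken as CellTiter-Fluor fluorescence intensity.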

[2] = qHTS assay to identify small molecule antagonists of the estrogen related receptor (ERR) signaling pathway (AID 1224819;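 note: luminescence from an ERR-driven luciferase reporter measured with One-Glo reagent; series mostly up to about 46 µM; nearly all actives have a fitted effect of over 50% in size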)
Procedure, shortened: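 ERR reporter cells were plated at 2,000 cells/well and left 6 h at 37 C/5% CO2 before pin-tool transfer of compounds in DMSO. After 18 h at 37 C, One-Glo was added and luminescence was read 30 min later at room temperature.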

[3] = qHTS assay to identify small molecule agonists of the estrogen related receptor (ERR) signaling pathway (AID 1224820)
Procedure, shortened: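 An ERR cell line provided by NTP was seeded at 2,000 cells per well and allowed to settle for 6 h before compounds in DMSO were added. After 18 h at 37 C, luciferase activity was measured by One-Glo luminescence.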

[4] = system: estrogen-related receptor alpha (ERRalpha) with PGC-1alpha coactivator, human; test: qHTS assay to identify small molecule antagonists of the estrogen related receptor signaling pathway with the pleiotropic PPARgamma coactivator (PGC) (AID 1224821; calls by dose curve;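 note: series mostly up to about 46 µM; lower luminescence signal means antagonism of PGC/ERR signalling; nearly all actives have a fitted effect of over 50% in size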)
Procedure, shortened: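 A PGC/ERR cell line supplied by NTP is seeded, allowed 6 h at 37 C, and treated with test compounds in DMSO for 18 h. Signal is then measured as luciferase luminescence using One-Glo.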

[5] = qHTS assay to identify small molecule antagonists of the estrogen related receptor signaling pathway with the pleiotropic PPARgamma coactivator (PGC) cell viability counter screen (AID 1224822;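 note: series mostly up to about 46 µM; viability read after 17.5 h compound exposure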)
Procedure, shortened: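 Viable cell signal (CellTiter-Fluor, 30 min, 37 C/5% CO2) was measured in PGC/ERR cells after a 17.5 h compound incubation.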

[6] = qHTS assay to identify small molecule agonists of the estrogen related receptor signaling pathway with the pleiotropic PPARgamma coactivator (PGC) (AID 1224823)
Procedure, shortened: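 Compounds dissolved in DMSO are added by pin tool to PGC/ERR cells that have settled for 6 h, and incubation continues 18 h at 37 C. Reporter output is measured as One-Glo luminescence.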

Measured: Potency

CCCN(CCC)C1CCc2ccc(O)cc2C1 (configuration not stated)
inactive: all assays above

C=CCN1CC[C@]23CCCCC2[C@H]1Cc1ccc(O)cc13 (some centres not stated)
not listed: [3]
inactive: all other assays above

CCCN1CCc2cc(O)cc3c2[C@H]1Cc1ccc(O)c(O)c1-3
not listed: [5]
inactive: all other assays above

CN(C(=O)Cc1ccc(Cl)c(Cl)c1)C(CN1CCCC1)c1cccc(OCC(=O)O)c1 (configuration not stated)
inactive: all assays above

NCCCP(=O)(O)O
inactive: all assays above

CC(N)c1cccc(Cl)c1Cl (configuration not stated)
inactive: all assays above

Clc1ccc(N2CC3CCC(C2)N3)nn1
not listed: [2]
inactive: all other assays above

NCC(CP(=O)(O)O)c1ccc(Cl)cc1 (configuration not stated)
inactive: all assays above

CC(C)NP(=O)(NC(C)C)OP(=O)(NC(C)C)NC(C)C
inactive: all assays above

O=C(O)[C@@H]1CCN1
inactive: all assays above
